# Bioassay records as filed in PubChem.
# Most compounds without a hit are left out; they make up all but 2.1% or so of the library.
# F508del corr – correctors of CFTR F508del function in bronchial epithelial cells; CFBE cells, YFP halide quenching; stimulated with forskolin plus potentiator P3; % fluorescence drop versus neutral controls; activity (quench increase), % at 7.58 µM; 0.36% of 350,000 active; AID 720511;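 active = mean added fluorescence quench of at least 8% versus neutral control, with both replicates also reaching 8%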;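 note: cells transiently co-express mutant CFTR-F508del with the halide-sensitive YFP; corrector assay measuring rescue of mutant channel to the surface after 24 h compound exposure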
# rRNA inh HTS – inhibitors of bacterial rRNA selective over humanized ribosomes. 1.6% of 350,000 active. GFP signal change (wild-type ribosome), % (concentration not given with the values). E. coli WT GFP vs humanized-ribosome RFP mutants, fluorescence, 24 h; hits give low values; DMSO median 0, no signal -100;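 active = significant combined selectivity score with lowered wild-type GFP, culture density cut under 30%, mutant RFP and density less affected; inactive = any of these conditions unmet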
# PvdQ inh – blocks Pseudomonas aeruginosa PvdQ acylase activity | purified PvdQ acylase, fluorescence plate reader | inhibition, % at 10 µM | 0.063% of 340,000 active | AID 488965; in the data active = inhibition above about 30%, passing the limit was not always enough;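 note: 0% = vehicle neutral wells and 100% = reference inhibitor wells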
# ERAP1 inh – ERAP1 (human) enzyme inhibition. recombinant ERAP1, Leu-AMC fluorescence, 60 min. AID 652197. 0.15% of 340,000 active. inhibition, % at 10.7 µM. Q9NZ08;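 active = mean replicate inhibition of at least 30%, or all replicates individually reaching that 30% level; inactive = mean below 30% and not every replicate reaching it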;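 note: 0% = neutral control wells and 100% = L-leucinethiol positive control wells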
# Target sequence (Q9NZ08 whole entry, looked up): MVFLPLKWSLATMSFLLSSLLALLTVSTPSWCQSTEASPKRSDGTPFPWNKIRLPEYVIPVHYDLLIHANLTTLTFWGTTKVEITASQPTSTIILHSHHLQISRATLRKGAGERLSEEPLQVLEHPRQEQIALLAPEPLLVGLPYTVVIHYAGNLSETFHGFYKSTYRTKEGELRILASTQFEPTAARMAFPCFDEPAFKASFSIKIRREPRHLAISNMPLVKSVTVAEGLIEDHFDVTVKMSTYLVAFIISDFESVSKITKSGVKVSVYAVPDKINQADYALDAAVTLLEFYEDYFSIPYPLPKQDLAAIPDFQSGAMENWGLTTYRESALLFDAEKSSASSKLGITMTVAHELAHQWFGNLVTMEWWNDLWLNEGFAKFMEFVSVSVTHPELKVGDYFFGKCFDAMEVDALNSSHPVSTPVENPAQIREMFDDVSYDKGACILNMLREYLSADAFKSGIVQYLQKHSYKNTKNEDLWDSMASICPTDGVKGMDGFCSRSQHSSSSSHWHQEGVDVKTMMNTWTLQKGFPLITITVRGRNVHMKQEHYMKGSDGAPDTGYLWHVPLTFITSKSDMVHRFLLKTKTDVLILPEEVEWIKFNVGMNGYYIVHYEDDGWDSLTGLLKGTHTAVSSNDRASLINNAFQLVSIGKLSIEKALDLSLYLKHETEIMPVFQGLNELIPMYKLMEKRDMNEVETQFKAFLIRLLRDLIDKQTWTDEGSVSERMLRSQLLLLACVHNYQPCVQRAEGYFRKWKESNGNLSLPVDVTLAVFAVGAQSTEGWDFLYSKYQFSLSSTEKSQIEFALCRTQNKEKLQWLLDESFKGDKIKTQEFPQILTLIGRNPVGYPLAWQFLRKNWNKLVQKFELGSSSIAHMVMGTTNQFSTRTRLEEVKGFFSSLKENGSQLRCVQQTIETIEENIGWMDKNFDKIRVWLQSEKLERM
# ARNT TACC3 PPI – disrupts binding between human ARNT and TACC3; 0.66% of 390,000 active; Q9Y6A5; inhibition, % at 9.99 µM; AlphaScreen His-ARNT PAS-B/GST-TACC3 binding, luminescence; TACC3 fragment carries E629A point mutation;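 active = mean inhibition of replicates at least 50% and at least half of replicates each reaching 50%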;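 note: 0% = complete ARNT plus TACC3 wells and 100% = ARNT alone without TACC3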
# An asterisk follows results filed as active; / = no result shown.
SMILES,F508del corr,rRNA inh HTS,PvdQ inh,ERAP1 inh,ARNT TACC3 PPI
O=C(N/N=C/c1cc(O)ccc1Br)c1cccnc1,5,-34,-10,1,85*
COc1cccc(NC(=O)c2ccc(-c3ccccc3[N+](=O)[O-])o2)c1,0,-43,6,1,1
O=C(O)c1nnsc1-c1csnn1,0,16,-1,1,-4
O=C(NCC(c1ccco1)N1CCCCC1)c1ccc(NS(=O)(=O)c2ccc(F)cc2)cc1 (stereo not given),-1,-20*,-4,-5,-8
COc1ccccc1/C=C1\SC(=S)N(CCC(=O)N2CCN(C)CC2)C1=O,0,-19*,8,0,-2
C[C@@H]1CN([C@H](C)CO)C(=O)c2cc(-c3cccc(F)c3)cnc2O[C@@H]1CN(C)Cc1ccccc1,0,2,/,1,-2
Cc1ccc(C2NC(=O)c3[nH]nc(-c4ccccc4)c32)cc1 (stereo not given),4,-19*,/,5,/
Cc1cccc(N2CCN(C(=O)C3(S(=O)(=O)c4ccc(Cl)cc4)CC3)CC2)c1C,1,-17,-4,/,50*
CC(=O)N1C[C@H]2CON(C)[C@H]2C[C@H]1c1cccc(N2CCOCC2)c1,-2,7,/,108*,/
O=c1cnc2ccccc2n1CC1CCCCC1,8.6*,-8,-7,6,-9
COc1ccc(CN(C)C[C@@H]2Oc3c(NC(=O)Nc4ccc5c(c4)OCO5)cccc3C(=O)N([C@H](C)CO)C[C@@H]2C)cc1,-3,2,/,-3,13
O=C(NNC(=O)c1ccccn1)c1cccc([N+](=O)[O-])c1,0,-9,-15,-2,67*
CCn1nc(NC(C)=O)c2cc3cccc(C)c3nc21,4,1,-17,75*,-15
O=C(O)C[C@H]1C[C@H]2c3cc(NS(=O)(=O)c4ccccc4)ccc3O[C@H]2[C@@H](CO)O1,-3,1,/,-1,/
O=C(Nc1ccc2c(c1)OCO2)N1C[C@@H]2N[C@H](C1)C2c1ccc(-c2ccccc2)cc1 (stereo not given in full),1,0,/,/,/
COc1ccc(-n2c(C)c(C(C)=O)c3cc(OC(C)=O)ccc32)cc1,0,-24*,-2,0,-4
COc1ccc2c3c(n(C)c2c1)[C@H](CO)N(Cc1nccs1)CC31CCN(C)CC1,-2,2,/,/,/
C/C=C/c1cnc2c(c1)C(=O)N([C@@H](C)CO)C[C@@H](C)[C@H](CN(C)Cc1cccc(C(=O)O)c1)O2,-5,2,/,-2,-2
Cc1c(NC(=S)N/N=C/c2cc([N+](=O)[O-])ccc2O)c(=O)n(-c2ccccc2)n1C,-1,-22*,-6,10,70*
O=C(Nc1cccc([N+](=O)[O-])c1)Nc1cccc([N+](=O)[O-])c1,/,-18*,-10,1,-1
COCCNC(=S)N(CCO)Cc1cc2cc3c(cc2[nH]c1=O)OCCO3,1,22,-11,0,49*
C[C@H]1CN([C@@H](C)CO)C(=O)c2cc(NC(=O)NC3CCCCC3)ccc2O[C@H]1CN(C)S(=O)(=O)c1ccc(Cl)cc1,0,0,/,1,12
O=C(CCNS(=O)(=O)c1cccc(C(F)(F)F)c1)NC1CC1,16*,8,-6,1,5
COc1ccccc1CCNC(=O)c1cccc(NC(=O)CC2SC(N3CCCCC3)=NC2=O)c1 (stereo not given),-9,-21*,-17,-6,-8
CCC(=O)N1[C@H](C#N)[C@@H](c2ccccc2-c2cccc(C)c2)[C@H]1CO,3,-2,/,3,/
SMILES,F508del corr,rRNA inh HTS,PvdQ inh,ERAP1 inh,ARNT TACC3 PPI
O=[N+]([O-])c1ccc(NC(=S)NCc2ccncc2)cc1,-3,-28*,1,-1,3
COc1ccc(CCC(=O)NC2CCCc3ccccc32)cc1OC (stereo not given),4,1,-5,32*,-1
C[C@H]1CN([C@@H](C)CO)C(=O)Cc2cc(N(C)C)ccc2O[C@H]1CN(C)Cc1ccccc1,-1,-1,/,1,-6
COC(=O)CCC(=O)NC(=S)Nc1sc(C)c(C)c1C(N)=O,/,/,-9,/,-5
Cc1sc2ncnc(N/N=C/c3ccc(O)cc3)c2c1C,0,-28,1,-2,41
COc1ccc(S(=O)(=O)Nc2ccc3c(c2)C(=O)N([C@H](C)CO)C[C@@H](C)[C@@H](CN(C)C)OCCCC[C@H](C)O3)cc1,0,3,/,-2,-6
O=C(c1csc(Nc2cccc3ccccc23)n1)N1CCCC1,2,-32*,-4,-4,5
CC(C)C(=O)NC(c1ccc(Cl)cc1Cl)c1ccc2cccnc2c1O (stereo not given),2,-2,-18,1,20
CC(C)NC(=O)N(C)C[C@H]1OCCCC[C@H](C)Oc2ccc(NS(=O)(=O)c3cn(C)cn3)cc2C(=O)N([C@H](C)CO)C[C@@H]1C,-1,5,/,2,-1
COc1cc(CNc2ncc(-c3ccc(Br)cc3)n2C)cc(OC)c1OC,2,-19*,-7,0,5
C[C@H]1CN([C@@H](C)CO)C(=O)c2cc(-c3cccc(C#N)c3)cnc2O[C@H]1CN(C)Cc1ccc(F)cc1,1,3,/,/,/
c1ccc(-c2nc3ccccc3nc2-c2ccccn2)nc1,/,/,0,/,14
Cn1cnc(Sc2ncnc3nc[nH]c23)c1[N+](=O)[O-],2,-9,-18,41*,11
COc1ccc(-c2c[n+]3c(n2-c2ccc(C)cc2)CCCCC3)cc1,2,-48,2,0,-2
C#CCOCCOCCOCCNc1nc(N2CCN(C(=O)CCCCCCCCCCNC(=O)[C@H](CCCCN)n3cc(CCO)nn3)CC2)nc(N2CCN(C(=O)CCCCCCCCCCNC(=O)[C@H](CCCCN)n3cc(CCCC(=O)O)nn3)CC2)n1,-4,-40*,-10,8,19
Cc1ccc(NS(=O)(=O)c2ccc(NC(=O)C3CC3)cc2)cc1C,-1,-24*,-6,1,-3
O=C(/C=C/c1ccc(Br)cc1)c1ccc(NC(=O)c2ccco2)cc1,/,/,-7,/,/
O=c1cnnc(N/N=C/c2ccccn2)[nH]1,-1,-26,-9,5,78*
Cc1cc(C)c(NC(=O)CN(C)CC(=O)Nc2cccc(S(=O)(=O)N(C)c3ccccc3)c2)c(C)c1,-8,-10,-17,4,/
Cc1ccc(NC(=S)N/N=C2/CCCCc3ccccc32)cc1,-3,-4,-6,-8,0
Cc1oc(-c2cccc(Cl)c2)nc1CN(C)C1CCOC1 (stereo not given),2,7,-2,8,-5
COc1cc(-c2cc(-c3ccccc3)nc(SCC(=O)O)c2C#N)cc(OC)c1OC,-2,-29*,-5,3,-13
CCCC(=O)Nc1ccc2c(c1)OC[C@@H](C)N(Cc1ccc(F)cc1)C[C@@H](C)[C@H](OC)CN(C)C2=O,-3,-3,/,1,/
